Source: PubChem BioAssay
Compounds with a hit are over-represented: about 12% of the library has one in this group of screens.
HP1b chromo inh: HP1-beta chromodomain-methylated histone interaction inhibition; AlphaScreen HP1-beta / biotin-H3K9me3 peptide binding; Potency, µM (doses to about 114 µM), without a hit: top-dose activity change, negative = inhibition, most hits filed as inhibitors; 390,000 tested, 0.56% active; note: nearly all actives have a fitted effect of over 70% in size
Target sequence (P83916 whole entry, looked up): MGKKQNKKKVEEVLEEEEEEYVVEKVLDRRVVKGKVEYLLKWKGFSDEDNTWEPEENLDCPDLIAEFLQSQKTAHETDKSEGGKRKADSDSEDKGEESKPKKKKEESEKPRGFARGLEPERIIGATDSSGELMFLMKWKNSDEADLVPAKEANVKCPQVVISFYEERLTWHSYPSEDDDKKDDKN
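Compound inhibition of the preformed complex between 50 nM HP1-beta and 50 nM biotinylated H3K9me3 peptide was read by AlphaScreen. Buffer was PBS pH 7.4 with 0.01% Tween-20. Incubations ran 30 min at room temperature, with 10 ug/mL donor/acceptor beads.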
Sfp PPTase inh: inhibitors of Bacillus subtilis Sfp phosphopantetheinyl transferase; Q9F4F7; Biochemical Sfp PPTase activity, qHTS; Potency, µM, for inactives: largest response in the series, negative = inhibition, actives largely listed as inhibitors; 310,000 tested, 3.5% active;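 note: the enzyme is Sfp with the accession as filed and its product quenches rhodamine fluorescence; 0% = enzyme reaction without inhibitor and -100% = no enzyme wells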
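After 15 min at room temperature with compound, 15 nM Sfp received 5 uM rhodamine-CoA plus 12.5 uM BHQ-2-ybbR (50 mM Hepes pH 7.6, 10 mM MgCl2). Rate came from the fluorescence difference over 30 min, ex 525/em 598 nm.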
L3MBTL1 block: inhibitors of human L3MBTL1. Q9Y468. AlphaScreen L3MBTL1–H3K9me1 peptide binding. Potency, µM (highest dose often 57.1 µM), without a hit: at the top dose activity, negative = inhibition, usual class: inhibitors. 230,000 tested, 0.66% active. AID 485360; note: % is set by controls: 0 for no effect and ±100 for the full control effect; nearly all actives have a fitted effect of over 60% in size
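AlphaScreen proximity signal between nickel-chelate acceptor and streptavidin donor beads (final 10 ug/mL) reports binding of 50 nM L3MBTL1 to 75 nM biotin-H3 K9me1 peptide; complex incubated with compounds 30 min at room temperature; cefsulodin titration as control.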
BAZ2B block: BAZ2B (human) inhibition; Q9UIF8; AID 504333; 360,000 tested, 4.4% active; Potency, µM (doses to about 114 µM), without a hit: top-dose activity change, negative = inhibition, most hits filed as inhibitors; AlphaScreen BAZ2B-H3K14Ac peptide displacement; note: % is set by controls: 0 for no effect and ±100 for the full control effect; nearly all actives have a fitted effect of over 60% in size
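AlphaScreen luminescence quantifies BAZ2B engagement of H3K14Ac peptide; the protein and biotinylated peptide are both at 50 nM final, buffer PBS pH 7.4 with 0.01% Tween-20, all steps at room temperature.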
G9a inh: blocks human histone lysine methyltransferase G9a | 350,000 tested, 8.8% active | G9a H3K9 monomethylation, AlphaScreen, 2 h | AID 504332 | Q96KQ7 | Potency, µM (titrated, usually from 102 µM), for the others: at the highest dose activity, negative = inhibition, hits mostly inhibitors; note: % is set by controls: 0 for no effect and ±100 for the full control effect; nearly all actives have a fitted effect of over 75% in size
Target sequence (Q96KQ7 913-1193 limits assumed): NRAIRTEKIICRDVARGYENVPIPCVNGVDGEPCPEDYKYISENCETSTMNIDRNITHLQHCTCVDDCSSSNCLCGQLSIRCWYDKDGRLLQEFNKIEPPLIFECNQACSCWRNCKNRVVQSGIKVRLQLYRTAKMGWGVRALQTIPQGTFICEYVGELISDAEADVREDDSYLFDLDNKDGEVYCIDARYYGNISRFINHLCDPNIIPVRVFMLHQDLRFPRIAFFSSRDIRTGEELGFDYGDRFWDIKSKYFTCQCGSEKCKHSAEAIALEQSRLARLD
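Methyltransferase reactions run at room temperature for 2 h (20 nM enzyme, 500 nM biotin-H3K9 peptide, 20 uM SAM) after a 15 min compound preincubation; product detected by AlphaScreen beads and anti-H3K9me1 antibody.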
JMJD2A Tudor inh: inhibitors of human JMJD2A Tudor domain. 390,000 tested, 4.4% active. O75164. Potency, µM (top dose mostly 114 µM), inactives show at the highest dose activity change, negative = inhibition, hits mostly inhibitors. AlphaScreen JMJD2A-Tudor / H3K4me3 peptide binding; note: % is set by controls: 0 for no effect and ±100 for the full control effect; nearly all actives have a fitted effect of over 50% in size
Active calls of the source: *; [ ] = another dose, or the depositor's remark. Calls come from the whole dose curve; as a rule, active = well fitted curve in the direction sought with a large enough effect; inconclusive = small, poorly fitted or top-dose-only effect, or another doubt; inactive = no such curve, though single readings can be large; an effect the other way counts as inactive or inconclusive. Potency is the fitted concentration of half-maximal effect.

Screening Cc1ccc(/C=N/Nc2ccc(C(=O)O)cc2)s1 returned HP1b chromo inh -8%, Sfp PPTase inh -4%, L3MBTL1 block inconclusive, BAZ2B block inconclusive, G9a inh 14µM* and JMJD2A Tudor inh -32%.
`CCn1nc(CC(=O)O)c2ccccc2c1=O` gave HP1b chromo inh 52%, Sfp PPTase inh 15%, L3MBTL1 block 4%, BAZ2B block -38%, G9a inh -31% and JMJD2A Tudor inh -8%[57.1 µM].
Screening CC1CCCN(Cc2c(O)ccc3c(=O)c(-c4ccccc4Cl)c(C(F)(F)F)oc23)C1 (configuration not stated) returned HP1b chromo inh 22%, BAZ2B block 7%, G9a inh 13%[59 µM] and JMJD2A Tudor inh -19%.
`OC[C@@H]1OC(O)[C@@H](O)[C@H](O)[C@@H]1O` (some centres not stated) gave Sfp PPTase inh 6%.
COc1ccc(C2C=C3CNS(=O)(=O)C3CC2OC(=O)c2cccc(C)c2)cc1 (configuration not stated) was read as HP1b chromo inh 20%, Sfp PPTase inh 9% and JMJD2A Tudor inh -33%.
C#CCOCCOCCOCCNc1nc(N2CCN(C(=O)[C@H]([C@@H](C)CC)n3cc([C@@H](N)CC(C)C)nn3)CC2)nc(N2CCN(C(=O)[C@H](CCCCN)n3cc([C@@H](N)CC(C)C)nn3)CC2)n1 was read as HP1b chromo inh 6%, Sfp PPTase inh 2%, L3MBTL1 block 2%, BAZ2B block inconclusive, G9a inh -115%[59 µM] and JMJD2A Tudor inh 56µM*.
`Nc1nnc(CC(=O)N/N=C/c2cc([N+](=O)[O-])cc(Br)c2O)s1` gave HP1b chromo inh -14%, Sfp PPTase inh -16%, L3MBTL1 block inconclusive, BAZ2B block 50µM*, G9a inh 22µM* and JMJD2A Tudor inh 79µM*.
`CC(=O)OC1CC(OC(C)=O)[C@]2(C)C(CC(=O)[C@]3(C)C2CC[C@@]2(C)C(c4ccoc4)OC(=O)C4O[C@@]423)C1(C)C` (some centres not stated) gave Sfp PPTase inh -10% and G9a inh inconclusive.
`Cc1nn(S(=O)(=O)c2ccc(F)cc2)c(C)c1S(=O)(=O)N1CCC(C)CC1` gave HP1b chromo inh 25%[57 µM], BAZ2B block 3%, G9a inh -4%[59 µM] and JMJD2A Tudor inh 4%.
For O=C(NNC(=O)c1ccccc1Cl)c1cccs1 the results were HP1b chromo inh 42%, Sfp PPTase inh -1%, L3MBTL1 block inconclusive, BAZ2B block -1%, G9a inh 12%[59 µM] and JMJD2A Tudor inh 9%.
N#C/C(=C/c1ccc(N2CCCCC2)cc1)c1cccc(F)c1 was read as HP1b chromo inh inconclusive, Sfp PPTase inh -8%, L3MBTL1 block -7%, BAZ2B block -35%, G9a inh 4%[59 µM] and JMJD2A Tudor inh inconclusive.
`CCSc1ccccc1C(=O)N1CCN(Cc2ccc3c(c2)OCO3)CC1` gave HP1b chromo inh 5%, Sfp PPTase inh inconclusive, L3MBTL1 block -10%, BAZ2B block 5%, G9a inh 7.9µM* and JMJD2A Tudor inh -28%.
Screening O=C(Nc1ccccc1)c1ccc(-n2nncc2-c2ccccc2)cc1 returned HP1b chromo inh 6%[57 µM] and JMJD2A Tudor inh 7%[57.1 µM].
For O=C(CNC1CCCCC1)N1CCc2ccccc2C1 the results were HP1b chromo inh -10%, Sfp PPTase inh inconclusive, BAZ2B block 71µM*, G9a inh -46%[12.7 µM] and JMJD2A Tudor inh 3.2µM*.
Screening COc1ccc(-c2cc(C(=O)Nc3c(F)cc(F)cc3Br)no2)cc1 returned HP1b chromo inh 34%, Sfp PPTase inh 8%, BAZ2B block 6%, G9a inh -2% and JMJD2A Tudor inh -1%.
`Cc1ccnc(Nc2nc(-c3ccc(O)cc3O)cs2)c1` gave HP1b chromo inh -10%, Sfp PPTase inh 40µM*, L3MBTL1 block -8%, BAZ2B block 50µM*, G9a inh 79µM* and JMJD2A Tudor inh inconclusive.
